The other results are listed elsewhere or left out. Activity calls are given as the source filed them.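 How the source made its calls: active means compounds whose half-maximal effective concentration is below 100 µM; inactive means the rest.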

The results in this text go back to PubChem BioAssay AID624484 (NMMLSC, 2012).

A short description of this assay: empty-vector K562 compound effect – cell-based, flow cytometry, cherry pick set 2, counter-screen for ABCB6 inhibitor project, dose response (AID 624484). Background: Flow cytometry measures light scatter and fluorescence of single cells or particles in a stream.

Regarding `Cc1ccc(CS(=O)(=O)c2ncc(Cl)c(C(=O)Nc3nnc(C)s3)n2)cc1`, the compound was classed as inactive.
